From PubChem BioAssay AID1159580 (chemical genetic matrix, 2015)
Several values for one entry are separate records, joined by “and”; a condition that tells them apart may be missing. Identical values can stand only once. The campaign covered roughly 5,500 compounds. About 2,000 (36%) were called active. Roughly 18% stayed inconclusive and do not appear here. No stated cut-off is given here; in the data, active means normalized growth mostly below about 0.91 (no sharp cut-off); inconclusive means no clear call, values can overlap the other calls; inactive means mostly above about 0.92. Some of the results follow.

Test: chemical genetic growth profiling, strain panel (AID 1159580);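 further: tested at 20 µM; growth read once vehicle control cultures reached saturation at 30 °C; 1 = growth at the plate median or of vehicle wells; lower values mean less growth of the strain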
Conditions: growth OD

Measured: normalized growth

CC(C)(C)NCC(O)c1ccc(O)c(CO)c1 (stereo not given)
inactive: S. cerevisiae deletion strains, locus YJR075W, strain HOC1, hits give low values 0.997 and 1.01 | S. cerevisiae deletion strains, locus YKL009W, strain mrt4, hits give low values 1.02 | S. cerevisiae deletion strains, locus YKL068W, hits give low values 1.01 | S. cerevisiae deletion strains, locus YKL085W, strain MDH1 (second series), hits give low values 1.03 | S. cerevisiae deletion strains, locus YKL085W, strain MDH1, hits give low values 1.03 | S. cerevisiae deletion strains, locus YKL160W, strain elf1, hits give low values 1.02 | S. cerevisiae deletion strains, locus YKL190W, strain CNB1, hits give low values 1.02 | S. cerevisiae deletion strains, locus YKR001C, strain vps1, hits give low values 1.01 | S. cerevisiae deletion strains, locus YKR026C, strain gcn3, hits give low values 0.999 | S. cerevisiae deletion strains, locus YKR091W, strain srl3, hits give low values 1 | S. cerevisiae deletion strains, locus YLL001W, strain dnm1, hits give low values 1.02 | S. cerevisiae deletion strains, locus YLL026W, hits give low values 1 | S. cerevisiae deletion strains, locus YLL041C, strain sdh2, hits give low values 1.02 | S. cerevisiae deletion strains, locus YLR027C, strain aat2, hits give low values 1.01 | S. cerevisiae deletion strains, locus YLR039C, strain RIC1, hits give low values 1.06 | S. cerevisiae deletion strains, locus YLR058C, strain SHM2, hits give low values 1.01 | S. cerevisiae deletion strains, locus YLR102C, strain apc9, hits give low values 1.01 | S. cerevisiae deletion strains, locus YLR113W, strain HOG1, hits give low values 1.01 | S. cerevisiae deletion strains, locus YLR221C, strain rsa3, hits give low values 1.01 | S. cerevisiae deletion strains, locus YLR258W, strain gsy2, hits give low values 1.02 | S. cerevisiae deletion strains, locus YLR262C, strain YPT6 (second series), hits give low values 1 | S. cerevisiae deletion strains, locus YLR262C, strain YPT6, hits give low values 1.04 | S. cerevisiae deletion strains, locus YLR268W, strain sec22, hits give low values 1.02 | S. cerevisiae deletion strains, locus YLR320W, strain mms22, hits give low values 1.02 | S. cerevisiae deletion strains, locus YLR330W, strain CHS5, hits give low values 1.01 | S. cerevisiae deletion strains, locus YLR342W, strain FKS1 (second series), hits give low values 1.04 | S. cerevisiae deletion strains, locus YLR342W, strain FKS1, hits give low values 1.01 | S. cerevisiae deletion strains, locus YLR357W, strain rsc2, hits give low values 1.04 | S. cerevisiae deletion strains, locus YLR370C, strain arc18, hits give low values 1.01 | S. cerevisiae deletion strains, locus YLR371W, strain rom2, hits give low values 1 | S. cerevisiae deletion strains, locus YLR384C, strain iki3, hits give low values 1.02 | S. cerevisiae deletion strains, locus YLR418C, strain cdc73, hits give low values 1.05 | S. cerevisiae deletion strains, locus YML016C, strain PPZ1, hits give low values 1.01 | S. cerevisiae deletion strains, locus YML032C, strain rad52, hits give low values 1.01 | S. cerevisiae deletion strains, locus YML120C, strain ndi1, hits give low values 1 | S. cerevisiae deletion strains, locus YML124C, strain tub3, hits give low values 1.01 | S. cerevisiae deletion strains, locus YMR058W, strain fet3, hits give low values 1 | S. cerevisiae deletion strains, locus YMR078C, strain ctf18, hits give low values 1.02 | S. cerevisiae deletion strains, locus YMR125W, strain sto1, hits give low values 1.03 | S. cerevisiae deletion strains, locus YMR129W, hits give low values 1.01 | S. cerevisiae deletion strains, locus YMR205C, strain PFK2, hits give low values 1.02 | S. cerevisiae deletion strains, locus YMR223W, strain ubp8, hits give low values 1.06 | S. cerevisiae deletion strains, locus YMR231W, strain pep5, hits give low values 1.01 | S. cerevisiae deletion strains, locus YMR263W, strain SAP30, hits give low values 1.02 and 1 | S. cerevisiae deletion strains, locus YMR307W, strain GAS1, hits give low values 1.11 and 0.997 and 0.979 | S. cerevisiae deletion strains, locus YNL067W, strain RPL9B, hits give low values 1.01 | S. cerevisiae deletion strains, locus YNL071W, strain lat1, hits give low values 1 | S. cerevisiae deletion strains, locus YNL128W, strain TEP1, hits give low values 1.02 | S. cerevisiae deletion strains, locus YNL175C, strain NOP13, hits give low values 1 and 1.03 | S. cerevisiae deletion strains, locus YNL183C, strain NPR1, hits give low values 0.974 | S. cerevisiae deletion strains, locus YNL197C, strain WHI3, hits give low values 1 and 1.01 | S. cerevisiae deletion strains, locus YNL209W, strain ssb2, hits give low values 1.02 | S. cerevisiae deletion strains, locus YNL224C, strain SQS1, hits give low values 0.996 and 1 | S. cerevisiae deletion strains, locus YNL233W, strain BNI4, hits give low values 0.99 | S. cerevisiae deletion strains, locus YNL248C, strain rpa49, hits give low values 1.03 | S. cerevisiae deletion strains, locus YNL250W, strain rad50, hits give low values 1.02 | S. cerevisiae deletion strains, locus YNL271C, strain bni1, hits give low values 1.02 | S. cerevisiae deletion strains, locus YNL298W, strain CLA4, hits give low values 1.02 | S. cerevisiae deletion strains, locus YNL307C, strain MCK1, hits give low values 1.02 | S. cerevisiae deletion strains, locus YNL322C, strain KRE1 (second series), hits give low values 1.01 | S. cerevisiae deletion strains, locus YNL322C, strain KRE1, hits give low values 1.01 and 1.03 | S. cerevisiae deletion strains, locus YNR049C, strain mso1, hits give low values 1.01 | S. cerevisiae deletion strains, locus YNR052C, strain pop2, hits give low values 1.02 | S. cerevisiae deletion strains, locus YOL006C, strain TOP1, hits give low values 1.05 | S. cerevisiae deletion strains, locus YOL012C, strain htz1 1.03 | S. cerevisiae deletion strains, locus YOL147C, strain pex11, hits give low values 1.02 | S. cerevisiae deletion strains, locus YOR001W, strain rrp6, hits give low values 1.01 | S. cerevisiae deletion strains, locus YOR061W, strain CKA2, hits give low values 1.01 | S. cerevisiae deletion strains, locus YOR069W, strain VPS5, hits give low values 1.01 | S. cerevisiae deletion strains, locus YOR070C, strain gyp1, hits give low values 1.02 | S. cerevisiae deletion strains, locus YOR080W, strain dia2, hits give low values 1.03 | S. cerevisiae deletion strains, locus YOR083W, strain WHI5 (second series), hits give low values 1.01 | S. cerevisiae deletion strains, locus YOR083W, strain WHI5, hits give low values 0.966 | S. cerevisiae deletion strains, locus YOR106W, strain vam3, hits give low values 1.01 | S. cerevisiae deletion strains, locus YOR136W, strain idh2, hits give low values 1.02 | S. cerevisiae deletion strains, locus YOR144C, strain elg1, hits give low values 1.02 | S. cerevisiae deletion strains, locus YOR184W, strain ser1, hits give low values 1.02 | S. cerevisiae deletion strains, locus YOR231W, strain MKK1, hits give low values 1.02 | S. cerevisiae deletion strains, locus YOR265W, strain rbl2, hits give low values 1.01 | S. cerevisiae deletion strains, locus YOR270C, strain vph1, hits give low values 1.02 | S. cerevisiae deletion strains, locus YOR290C, strain snf2, hits give low values 1.03 | S. cerevisiae deletion strains, locus YOR316C, strain cot1, hits give low values 1.01 | S. cerevisiae deletion strains, locus YPL051W, strain arl3, hits give low values 1.01 | S. cerevisiae deletion strains, locus YPL055C, strain LGE1, hits give low values 1.01 | S. cerevisiae deletion strains, locus YPL078C, strain atp4, hits give low values 1 | S. cerevisiae deletion strains, locus YPL106C, strain sse1, hits give low values 1.04 | S. cerevisiae deletion strains, locus YPL240C, strain hsp82, hits give low values 1.02 | S. cerevisiae deletion strains, locus YPL241C, strain CIN2, hits give low values 1.01 | S. cerevisiae deletion strains, locus YPL256C, strain CLN2, hits give low values 1.04 | S. cerevisiae deletion strains, locus YPR119W, strain clb2, hits give low values 1.01 | S. cerevisiae deletion strains, locus YPR141C, strain kar3, hits give low values 1.01 | S. cerevisiae deletion strains, locus YPR163C, strain tif3, hits give low values 1.02 | S. cerevisiae deletion strains, locus YPR167C, strain met16, hits give low values 1.02 | S. cerevisiae deletion strains, strain wtn01, hits give low values 1.04 | S. cerevisiae strains, strain wild type, hits give low values 1.01
